In PubChem BioAssay AID1159580 (chemical genetic matrix, 2015):
Where “and” joins values, the source holds several entries; their conditions need not be identical. Identical values can stand only once. Out of some 5,500 compounds screened, about 2,000 (36%) were called active. Inconclusive results (about 18%) are left out. No stated cut-off is given here; in the data, active means normalized growth mostly below about 0.91 (no sharp cut-off); inconclusive means no clear call, values can overlap the other calls; inactive means mostly above about 0.92. The list shows a part of the results.

Assay: chemical genetic growth profiling, strain panel (AID 1159580);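 further: tested at 20 µM; growth read once vehicle control cultures reached saturation at 30 °C; 1 = growth at the plate median or of vehicle wells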
Conditions: S. cerevisiae deletion strains, growth OD

Measured: normalized growth

CCCCCCCCCCCCCCCC[N+](C)(C)C
active: locus YAL013W, strain DEP1, stronger effect = lower value 0.0576 | locus YAL021C, strain ccr4, stronger effect = lower value 0.0584 | locus YAL026C, strain drs2, stronger effect = lower value 0.0563 | locus YAL030W, strain snc1, stronger effect = lower value 0.0653 | locus YBL061C, strain skt5, stronger effect = lower value 0.057 | locus YBR009C, strain hhf1, stronger effect = lower value 0.06 | locus YBR021W, strain FUR4, stronger effect = lower value 0.123 | locus YBR023C, strain chs3, stronger effect = lower value 0.0601 | locus YBR171W, strain sec66, stronger effect = lower value 0.0733 | locus YBR229C, strain ROT2, stronger effect = lower value 0.0267 | locus YBR231C, strain swc5, stronger effect = lower value 0.0573 | locus YBR279W, strain paf1, stronger effect = lower value 0.0573 | locus YCL011C, strain gbp2, stronger effect = lower value 0.055 | locus YCL016C, strain dcc1, stronger effect = lower value 0.0605 | locus YCL029C, strain bik1, stronger effect = lower value 0.0609 | locus YCL061C, strain MRC1, stronger effect = lower value 0.0602 | locus YCL069W, strain vba3, stronger effect = lower value 0.0611 | locus YCR088W, strain abp1, stronger effect = lower value 0.0586 | locus YDL005C, strain med2, stronger effect = lower value 0.0729 | locus YDL035C, strain GPR1, stronger effect = lower value 0.0499 | locus YDL040C, strain nat1, stronger effect = lower value 0.0563 | locus YDL074C, strain BRE1, stronger effect = lower value 0.0802 | locus YDL101C, strain DUN1, stronger effect = lower value 0.0512 | locus YDL134C, strain PPH21, stronger effect = lower value 0.0552 | locus YDL185W, strain tfp1, stronger effect = lower value 0.0826 | locus YDL192W, strain arf1, stronger effect = lower value 0.0605 | locus YDR001C, strain nth1, stronger effect = lower value 0.0561 | locus YDR069C, strain doa4, stronger effect = lower value 0.0578 | locus YDR101C, strain arx1, stronger effect = lower value 0.0591 | locus YDR137W, strain rgp1, stronger effect = lower value 0.0808 | locus YDR150W, strain NUM1, stronger effect = lower value 0.0572 | locus YDR159W, strain sac3, stronger effect = lower value 0.0724 | locus YDR162C, strain NBP2, stronger effect = lower value 0.0544 | locus YDR195W, strain ref2 0.0903 | locus YDR297W, strain sur2, stronger effect = lower value 0.0606 | locus YDR318W, strain mcm21, stronger effect = lower value 0.0624 | locus YDR334W, strain swr1, stronger effect = lower value 0.0599 | locus YDR335W, strain msn5, stronger effect = lower value 0.0601 | locus YDR388W, stronger effect = lower value 0.0556 | locus YDR392W, strain spt3, stronger effect = lower value 0.0767 | locus YDR502C, strain sam2, stronger effect = lower value 0.0598 | locus YEL003W, strain gim4, stronger effect = lower value 0.0527 | locus YEL037C, strain rad23, stronger effect = lower value 0.0584 | locus YEL061C, strain CIN8 (second series), stronger effect = lower value 0.0593 | locus YEL061C, strain CIN8, stronger effect = lower value 0.0474 | locus YER015W, strain faa2, stronger effect = lower value 0.0592 | locus YER016W, strain bim1, stronger effect = lower value 0.0587 | locus YER110C, stronger effect = lower value 0.0715 | locus YER111C, strain swi4, stronger effect = lower value 0.0703 | locus YER155C, strain BEM2 (second series), stronger effect = lower value 0.0841 | locus YER155C, strain BEM2, stronger effect = lower value 0.0716 | locus YER167W, strain BCK2, stronger effect = lower value 0.0534 | locus YFR010W, strain ubp6, stronger effect = lower value 0.0598 | locus YGL078C, strain dbp3, stronger effect = lower value 0.0583 | locus YGL086W, strain mad1, stronger effect = lower value 0.055 | locus YGL167C, strain pmr1, stronger effect = lower value 0.0703 | locus YGL173C, strain kem1, stronger effect = lower value 0.0795 | locus YGL227W, strain vid30, stronger effect = lower value 0.0598 | locus YGL240W, strain doc1, stronger effect = lower value 0.0655 | locus YGL248W, strain PDE1, stronger effect = lower value 0.0448 | locus YGL253W, strain hxk2, stronger effect = lower value 0.0528 | locus YGR078C, strain PAC10, stronger effect = lower value 0.0545 | locus YGR135W, strain pre9, stronger effect = lower value 0.0674 | locus YGR229C, strain SMI1, stronger effect = lower value 0.0636 | locus YGR252W, strain gcn5, stronger effect = lower value 0.153 | locus YHR013C, strain ard1, stronger effect = lower value 0.0817 | locus YHR027C, strain rpn1, stronger effect = lower value 0.0592 | locus YHR030C, strain SLT2, stronger effect = lower value 0.0556 and 0.0924 | locus YHR079C, strain IRE1 (second series), stronger effect = lower value 0.0564 | locus YHR079C, strain IRE1, stronger effect = lower value 0.0965 | locus YHR094C, strain hxt1, stronger effect = lower value 0.0577 | locus YHR129C, strain ARP1, stronger effect = lower value 0.0524 | locus YHR142W, strain chs7, stronger effect = lower value 0.062 | locus YHR200W, strain rpn10, stronger effect = lower value 0.0595 | locus YIL066C, strain RNR3, stronger effect = lower value 0.0478 | locus YIL073C, strain SPO22, stronger effect = lower value 0.0966 | locus YIL125W, strain kgd1, stronger effect = lower value 0.0641 | locus YIR030C, strain dcg1, stronger effect = lower value 0.0583 | locus YJL092W, strain hpr5, stronger effect = lower value 0.0559 | locus YJL095W, strain BCK1 (second series), stronger effect = lower value 0.0547 | locus YJL095W, strain BCK1, stronger effect = lower value 0.049 and 0.0904 | locus YJL115W, strain asf1, stronger effect = lower value 0.0708 | locus YJL129C, strain trk1, stronger effect = lower value 0.0757 | locus YJL134W, strain LCB3, stronger effect = lower value 0.0478 | locus YJL154C, strain vps35, stronger effect = lower value 0.0607 | locus YJL164C, strain tpk1, stronger effect = lower value 0.0535 | locus YJL166W, strain qcr8, stronger effect = lower value 0.0568 | locus YJL168C, strain set2, stronger effect = lower value 0.0569 | locus YJL187C, strain SWE1 (second series), stronger effect = lower value 0.0409 | locus YJL187C, strain SWE1, stronger effect = lower value 0.0593 | locus YJR043C, strain POL32, stronger effect = lower value 0.0614 | locus YJR066W, strain TOR1, stronger effect = lower value -0.00145
